# Several values for one entry are separate records, joined by “and”; a condition that tells them apart may be missing. Identical values can stand only once. Out of some 5,500 compounds screened, about 2,000 (36%) were called active. Another 18% or so got no clear call; they are omitted. Some of the results follow. Unmarked numbers belong to inactive results. Cut-off read from the data, not from the text of the source: active = normalized growth mostly below about 0.91 (no sharp cut-off); inconclusive = no clear call, values can overlap the other calls; inactive = mostly above about 0.92.
# Test: chemical genetic growth profiling, strain panel (AID 1159580);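 note: tested at 20 µM; growth read once vehicle control cultures reached saturation at 30 °C; 1 = growth at the plate median or of vehicle wells; lower values mean less growth of the strain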
# Conditions: S. cerevisiae deletion strains, growth OD
structure (smiles),measurement,setting,value
Nc1c2ccccc2nc2ccccc12 (tested in a mixture with another compound),normalized growth,"locus YAL013W, strain DEP1, stronger effect = lower value",0.822 (active)
same,normalized growth,"locus YAL021C, strain ccr4, stronger effect = lower value",0.67 (active)
same,normalized growth,"locus YAL026C, strain drs2, stronger effect = lower value",0.541 (active)
same,normalized growth,"locus YAL030W, strain snc1, stronger effect = lower value",0.679 (active)
same,normalized growth,"locus YBL061C, strain skt5, stronger effect = lower value",0.795 (active)
same,normalized growth,"locus YBR009C, strain hhf1, stronger effect = lower value",0.495 (active)
same,normalized growth,"locus YBR021W, strain FUR4, stronger effect = lower value",0.985
same,normalized growth,"locus YBR023C, strain chs3, stronger effect = lower value",0.751 (active)
same,normalized growth,"locus YBR171W, strain sec66, stronger effect = lower value",0.964
same,normalized growth,"locus YBR229C, strain ROT2, stronger effect = lower value",0.976
same,normalized growth,"locus YBR231C, strain swc5, stronger effect = lower value",0.677 (active)
same,normalized growth,"locus YBR279W, strain paf1, stronger effect = lower value",0.555 (active)
same,normalized growth,"locus YCL011C, strain gbp2, stronger effect = lower value",0.704 (active)
same,normalized growth,"locus YCL016C, strain dcc1, stronger effect = lower value",0.467 (active)
same,normalized growth,"locus YCL029C, strain bik1, stronger effect = lower value",0.485 (active)
same,normalized growth,"locus YCL061C, strain MRC1, stronger effect = lower value",0.842 (active)
same,normalized growth,"locus YCL069W, strain vba3, stronger effect = lower value",0.777 (active)
same,normalized growth,"locus YCR088W, strain abp1, stronger effect = lower value",0.682 (active)
same,normalized growth,"locus YDL005C, strain med2, stronger effect = lower value",0.801 (active)
same,normalized growth,"locus YDL035C, strain GPR1, stronger effect = lower value",0.507 (active)
same,normalized growth,"locus YDL040C, strain nat1, stronger effect = lower value",0.875 (active)
same,normalized growth,"locus YDL074C, strain BRE1, stronger effect = lower value",0.498 (active)
same,normalized growth,"locus YDL101C, strain DUN1, stronger effect = lower value",0.76 (active)
same,normalized growth,"locus YDL134C, strain PPH21, stronger effect = lower value",0.629 (active)
same,normalized growth,"locus YDL185W, strain tfp1, stronger effect = lower value",0.998
same,normalized growth,"locus YDL192W, strain arf1, stronger effect = lower value",0.691 (active)
same,normalized growth,"locus YDR001C, strain nth1, stronger effect = lower value",0.956
same,normalized growth,"locus YDR069C, strain doa4, stronger effect = lower value",0.519 (active)
same,normalized growth,"locus YDR101C, strain arx1, stronger effect = lower value",0.593 (active)
same,normalized growth,"locus YDR137W, strain rgp1, stronger effect = lower value",0.572 (active)
same,normalized growth,"locus YDR150W, strain NUM1, stronger effect = lower value",0.883 (active)
same,normalized growth,"locus YDR159W, strain sac3, stronger effect = lower value",0.773 (active)
same,normalized growth,"locus YDR162C, strain NBP2, stronger effect = lower value",0.718 (active)
same,normalized growth,"locus YDR297W, strain sur2, stronger effect = lower value",0.749 (active)
same,normalized growth,"locus YDR318W, strain mcm21, stronger effect = lower value",0.655 (active)
same,normalized growth,"locus YDR334W, strain swr1, stronger effect = lower value",0.943
same,normalized growth,"locus YDR335W, strain msn5, stronger effect = lower value",0.807 (active)
same,normalized growth,"locus YDR388W, stronger effect = lower value",0.406 (active)
same,normalized growth,"locus YDR392W, strain spt3, stronger effect = lower value",0.6 (active)
same,normalized growth,"locus YDR502C, strain sam2, stronger effect = lower value",0.606 (active)
same,normalized growth,"locus YEL003W, strain gim4, stronger effect = lower value",0.665 (active)
same,normalized growth,"locus YEL037C, strain rad23, stronger effect = lower value",0.763 (active)
same,normalized growth,"locus YEL061C, strain CIN8 (second series), stronger effect = lower value",0.887 (active)
same,normalized growth,"locus YEL061C, strain CIN8, stronger effect = lower value",0.838 (active)
same,normalized growth,"locus YER015W, strain faa2, stronger effect = lower value",0.821 (active)
same,normalized growth,"locus YER016W, strain bim1, stronger effect = lower value",0.686 (active)
same,normalized growth,"locus YER110C, stronger effect = lower value",0.996
same,normalized growth,"locus YER111C, strain swi4, stronger effect = lower value",0.904 (active)
same,normalized growth,"locus YER155C, strain BEM2 (second series), stronger effect = lower value",0.774 (active)
same,normalized growth,"locus YER155C, strain BEM2, stronger effect = lower value",0.89 (active)
same,normalized growth,"locus YER167W, strain BCK2, stronger effect = lower value",0.58 (active)
same,normalized growth,"locus YFR010W, strain ubp6, stronger effect = lower value",0.627 (active)
same,normalized growth,"locus YGL078C, strain dbp3, stronger effect = lower value",0.778 (active)
same,normalized growth,"locus YGL086W, strain mad1, stronger effect = lower value",0.618 (active)
same,normalized growth,"locus YGL167C, strain pmr1, stronger effect = lower value",0.927
same,normalized growth,"locus YGL173C, strain kem1, stronger effect = lower value",0.656 (active)
same,normalized growth,"locus YGL227W, strain vid30, stronger effect = lower value",0.836 (active)
same,normalized growth,"locus YGL240W, strain doc1, stronger effect = lower value",0.874 (active)
same,normalized growth,"locus YGL248W, strain PDE1, stronger effect = lower value",0.559 (active)
same,normalized growth,"locus YGL253W, strain hxk2, stronger effect = lower value",0.582 (active)
same,normalized growth,"locus YGR078C, strain PAC10, stronger effect = lower value",0.703 (active)
same,normalized growth,"locus YGR135W, strain pre9, stronger effect = lower value",0.704 (active)
same,normalized growth,"locus YGR229C, strain SMI1, stronger effect = lower value",0.68 (active)
same,normalized growth,"locus YGR252W, strain gcn5, stronger effect = lower value",0.461 (active)
same,normalized growth,"locus YHR013C, strain ard1, stronger effect = lower value",0.494 (active)
same,normalized growth,"locus YHR027C, strain rpn1, stronger effect = lower value",0.853 (active)
same,normalized growth,"locus YHR030C, strain SLT2, stronger effect = lower value",0.749 (active) and 0.474 (active)
same,normalized growth,"locus YHR079C, strain IRE1 (second series), stronger effect = lower value",0.531 (active)
same,normalized growth,"locus YHR079C, strain IRE1, stronger effect = lower value",0.484 (active)
same,normalized growth,"locus YHR129C, strain ARP1, stronger effect = lower value",0.781 (active)
same,normalized growth,"locus YHR142W, strain chs7, stronger effect = lower value",0.729 (active)
same,normalized growth,"locus YHR200W, strain rpn10, stronger effect = lower value",0.735 (active)
same,normalized growth,"locus YIL066C, strain RNR3, stronger effect = lower value",0.775 (active)
same,normalized growth,"locus YIL073C, strain SPO22, stronger effect = lower value",0.535 (active)
same,normalized growth,"locus YIL125W, strain kgd1, stronger effect = lower value",0.9 (active)
same,normalized growth,"locus YIR030C, strain dcg1, stronger effect = lower value",0.575 (active)
same,normalized growth,"locus YJL092W, strain hpr5, stronger effect = lower value",0.802 (active)
same,normalized growth,"locus YJL095W, strain BCK1 (second series), stronger effect = lower value",0.766 (active)
same,normalized growth,"locus YJL095W, strain BCK1, stronger effect = lower value",0.474 (active) and 0.436 (active)
same,normalized growth,"locus YJL115W, strain asf1, stronger effect = lower value",0.849 (active)
same,normalized growth,"locus YJL129C, strain trk1, stronger effect = lower value",1.02
same,normalized growth,"locus YJL134W, strain LCB3, stronger effect = lower value",0.982
same,normalized growth,"locus YJL154C, strain vps35, stronger effect = lower value",0.859 (active)
same,normalized growth,"locus YJL164C, strain tpk1, stronger effect = lower value",0.562 (active)
same,normalized growth,"locus YJL166W, strain qcr8, stronger effect = lower value",0.693 (active)
same,normalized growth,"locus YJL168C, strain set2, stronger effect = lower value",0.946
same,normalized growth,"locus YJL187C, strain SWE1 (second series), stronger effect = lower value",0.565 (active)
same,normalized growth,"locus YJL187C, strain SWE1, stronger effect = lower value",0.813 (active)
same,normalized growth,"locus YJR043C, strain POL32, stronger effect = lower value",0.686 (active)
same,normalized growth,"locus YJR066W, strain TOR1, stronger effect = lower value",0.397 (active)
same,normalized growth,"locus YJR075W, strain HOC1, stronger effect = lower value",0.505 (active)

# Source: PubChem BioAssay AID1159580 (chemical genetic matrix, 2015)
